# This is one part of a sample in which hits are shown more often than they occur.
# S aureus helic = inhibitors of S. aureus replicative helicase, primary screen, biochemical, fluorescence unwinding readout | replicative DNA helicase (DnaC/DnaB), Staphylococcus aureus | purified S. aureus helicase, fluorescence unwinding assay | inhibition, % (no concentration beside the values) | hit rate 0.05% among 120,000 | AID 485395, 2010; in the data active = inhibition above about 25%, passing the limit was not always enough
# Sa growth inh = S. aureus growth inhibition at 42 and 30 °C, primary screen, LtaS inhibitor project, RN4220, two temperatures; OD600, 20 h, 42 °C; stronger effect = lower value; relative growth, % (test concentration not listed); hit rate 0.53% among 170,000;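 active = relative growth at most 50% at the other temperature and 20+ points below 30 °C, or under 10% at both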
# A number is an active result; 0 = inactive; - = not tested or not shown; ! = repeats disagree.
SMILES,S aureus helic,Sa growth inh
CCOC(=O)N1CCN(CCC(=O)c2ccc(OC)cc2)CC1,0,0
COc1ccc(Nc2cc(C)c(C#N)c3nc4ccccc4n23)cc1,0,0
CC1(C)CC(=O)C/C(=N\NC(=O)CCC(=O)Nc2ccccc2)C1,0,0
COC(=O)c1cn(-c2ccccc2)nc1-c1cccs1,0,18
Cc1nc(-c2ccc3ccccc3c2)cs1,0,-
COC(=O)CSC(=S)N1CCC(C)CC1,0,0
O=C(NCc1ccccc1)C1CC1(c1ccccc1)c1ccccc1 (configuration not stated),0,0
COc1ccc(-c2noc(N3CCCC(C(=O)Nc4cccnc4)C3)n2)cc1 (configuration not stated),0,0
CC(=O)Nc1ccccc1-c1nc2ccccc2[nH]c1=O,0,0
CC(C)S(=O)(=O)c1oc(-c2cccs2)nc1S(=O)(=O)c1ccc(F)cc1,-,0
CCOC(=O)c1ccccc1NC(=O)N1CCc2c(sc(C)c2CC)C1c1ccccc1 (configuration not stated),-,0
O=c1oc2ccccc2c(O)c1C=Nc1ccccc1,0,0
Cc1nnc(NC(=O)c2nc3nccc(C)n3n2)o1,0,0
CC1=C(C)CS(=O)N(S(=O)(=O)c2ccc(C)cc2)C1 (configuration not stated),0,0
O=C1C2C=CC=CC2=NC(=S)[N+]1=Nc1c(O)[nH]c2ccccc12 (configuration not stated),0,1.4
COc1ccc(CCC(O)C2(O)CCCCC2)cc1 (configuration not stated),0,0
Cc1ccc(O)c(-c2cc(C(F)(F)F)no2)c1,0,0.2
CCOC(NC(=O)c1ccccc1)(C(F)(F)F)C(F)(F)F,-,0
Cn1cc(Br)c(-c2ccc(NC(=O)Nc3ccccc3)cc2)n1,0,0
COc1ccc(NC(=O)CCS(=O)(=O)c2nc(-c3cccs3)cc(C(F)(F)F)n2)cc1,-,0
CCn1c2ccc(Cl)cc2c2cc(Cl)ccc21,-,0
C=CCn1c(O)c(C2=c3cc(Br)ccc3=NC2=O)c2ccccc21,0,1.4
O=C(CCCc1nc2ccccc2s1)OCc1nnc(-c2cccs2)o1,0,0
Cc1ccc(C(C)C)c(OCCCCn2ccnc2)c1,0,-0.7
CCC(C)N1C(=O)S/C(=C/c2ccc(O)c(Cl)c2)C1=O (configuration not stated),0,-0.6
SMILES,S aureus helic,Sa growth inh
C[n+]1ccc(/C=C\c2ccco2)c2ccccc21,0,3.2
O=C(Oc1ccccc1Cl)c1cc(-c2ccc3c(c2)OCCO3)on1,-,-0.1
NNc1ccc(Cl)c(Cl)c1,0,0
CC1CCN(S(=O)(=O)c2ccc(NC(=O)Nc3ccccc3)cc2)CC1,0,31
c1cc2c(cc1C1CCCCC1)c1c3n2CCCNC3CCC1 (configuration not stated),0,-0.8
NCC1OCCc2ccccc21 (configuration not stated),0,0
COc1ccc(-c2noc(CCC(=O)O)n2)cc1OC,0,0
O=C(OCc1nc2ccsc2c(=O)[nH]1)c1ccc(N2CCCC2=O)cc1,0,0
CC(=O)O/N=C(\N)c1ccc(N2CCN(c3ncccc3C(F)(F)F)CC2)nc1,0,0
O=Cc1c(O)c2ccccc2c2ccccc12,0,9.1
CCCCOc1ccccc1C(=O)N(Cc1ccco1)Cc1sccc1C,0,0
O=C(O)c1ccc(O)c(SCN2CCCCC2)c1,0,4.1
C=CCn1c(SCC(=O)Nc2ccc3[nH]c(=O)[nH]c3c2)nnc1-c1ccccc1F,0,0
O=C(OCC(=O)N1CCCC1)c1ccc(-c2ccc(C(=O)OCC(=O)N3CCCC3)s2)s1,0,0
C[C@@H](O)[C@H]1C(=O)N2C(C(=O)O)=C(S[C@@H]3CN[C@H](C(=O)N(C)C)C3)[C@H](C)[C@H]12,-,-0.5
CCN(CC)CC(O)COc1ccc(C(C)(C)CC)cc1C(C)(C)CC (configuration not stated),0,-0.7
Cc1ccc(OCCCn2ccnc2)cc1,0,0
Cc1sc(NC(=O)C2COc3ccccc3O2)c(C(N)=O)c1C (configuration not stated),0,0
